Assay outcomes: PubChem BioAssay, Sanford-Burnham Center for Chemical Genomics
HIF-2a inh – HIF-2a reporter inhibitors, primary screen, luminescence, 786-0 RCC cells; 786-0 RCC cells HIF-2a reporter, luciferase luminescence, overnight; inhibition, % at 18.8 µM; 360,000 compounds, 0.72% hits;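 active = inhibition of the luminescence signal of 40% or more relative to plate controls, in a single-dose primary screen at 18.75 µM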
TRAIL sens C8 – viability loss with TRAIL in NB7+C8 cells, primary screen, TRAIL sensitizer project, cell-based, ATPlite luminescence | 360,000 compounds, 1% hits | AID 624354, 2012 | inhibition (viability loss, TRAIL sensitization), % at 10 µM;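 active = compounds causing at least 50% loss of cell viability in the single-dose screen, relative to plate controls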
Peg3 promoter – Peg3 promoter-driven luciferase inhibitors, primary screen, cell-based, HeLa, luciferase luminescence; HeLa PEG-Prom luciferase reporter, overnight; inhibition, % at 20 µM; 360,000 compounds, 1.7% hits; AID 588405, 2011;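 active = inhibition of at least 50% at 20 µM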
CF NFkB block – inhibitors of PAF-induced NF-kB signaling, primary screen, cell-based, GFP fluorescence, uHTS; inhibition, % at 5 µM; KKLEB NF-kB-GFP reporter, GFP fluorescence overnight; 360,000 compounds, 0.86% hits;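 active = at least 50% inhibition at 5 µM, scaled per plate between neutral and stimulator controls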;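 also: PAF is a Pseudomonas aeruginosa culture filtrate used as stimulus; plate controls were PAF-stimulated DMSO wells for no effect and unstimulated DMSO wells for full effect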
KKLEB cytotox – cytotoxicity in KKLEB CF airway cells, primary screen, cytotoxicity control for CF NF-kB inhibitor project, cell-based, uHTS, fluorescence assay plates; KKLEB CF airway cells viability, ATPlite luminescence, overnight; stronger effect = lower value; cells stimulated with P. aeruginosa culture filtrate; activity change (cytotoxicity), % at 5 µM; 360,000 compounds, 0.36% hits;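 active = corrected activity change at or below -50% at 5 µM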
PPC-1+TRAIL kill – compounds killing PPC-1 cancer cells with TRAIL present, primary screen, TRAIL potentiator project, ATPLite luminescence, uHTS; PPC-1 cells + TRAIL, ATPLite viability luminescence; cell killing (% activity), % at 4 µM or 5 µM; 220,000 compounds, 0.41% hits; AID 1443, 2008;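 active = cell killing above 50% in the first pass at 4 µM, then a duplicate retest at 5 µM averaging 50% or more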;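 also: plate controls were cells with TRAIL plus DMSO for no effect and medium-only wells lacking cells for full effect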
CF NFkB inh conf – inhibitors of PAF-induced NF-kB signaling, retest, confirmation, cell-based, GFP fluorescence, single concentration | shares compounds with CF NFkB block | KKLEB CF airway cells, overnight | inhibition, % at 5 µM | 1,300 compounds, 64% hits; in the data active = inhibition above about 40%;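 also: stimulus PAF is a Pseudomonas aeruginosa filtrate and not platelet activating factor; plate controls were DMSO wells with stimulus for no effect and unstimulated DMSO wells for full effect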
Mdm2 MdmX conf – retested Mdm2-MdmX interaction blockers, confirmation, cell-based, luminescence, single concentration, set 2 | inhibition, % at 8 µM | shares compounds with HIF-2a inh | 740 compounds, 99% hits | SaOS-2 split-luciferase Mdm2/MdmX complementation;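 active = mean inhibition of the luminescence signal across two replicates at or above 26 percent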
HIF-2a conf – HIF-2a reporter inhibitor retest, confirmation, luminescence, 786-0 RCC cells; shares compounds with HIF-2a inh; HIF-2a luciferase reporter luminescence, overnight; inhibition, % at 18.8 µM; 1,800 compounds, 56% hits; AID 651580, 2012;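 active = mean inhibition across four replicates of at least 40 percent at the single tested concentration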
HIF-1a counter – HIF-1a luciferase reporter signal reduction – MiaPaCa-2 cells, single concentration, counter-screen for HIF-2a inhibitor project, confirmation | 1,800 compounds, 72% hits | AID 651589, 2012 | MiaPaCa-2 HIF-1a luciferase reporter, desferoxamine, overnight | shares compounds with HIF-2a inh | inhibition, % at 18.8 µM;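 active = mean inhibition of the reporter signal across four replicates at the single tested dose of 50% or more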
* = called active by the depositor; nt = no result given. Sampled rows, rich in hits. Any-hit rate of the full collection: about 3.1%.

SMILES	HIF-2a inh	TRAIL sens C8	Peg3 promoter	CF NFkB block	KKLEB cytotox	PPC-1+TRAIL kill	HIF-2a conf	HIF-1a counter	others
Nc1ccc(O)c2c(=O)cc(-c3ccccc3Cl)oc12	-262	4	-239	11	-11	20	nt	nt
CCc1cc(SC#N)cc(C)c1NC(=O)CCl	46*	2	-87	66*	-48	-18	47*	62*	CF NFkB inh conf=54*
Cc1ccc(N2CC(C(=O)Nc3cccc(S(=O)(=O)N4CCOCC4)c3)CC2=O)cc1 (configuration not stated)	-7	-3	13	-7	-1	nt	nt	nt
O=C1C=CC2C3C(=O)N(c4ccccc4)C(=O)C3C1N2Cc1ccccc1 (configuration not stated)	86*	19	102*	80*	-17	nt	98*	104*	CF NFkB inh conf=-178
Cn1c(N)c(C(=O)COC(=O)c2ccccc2C(=O)c2ccc(Cl)c([N+](=O)[O-])c2)c(=O)n(C)c1=O	71*	92*	96*	65*	-19	nt	32	93*	CF NFkB inh conf=34
O=C(Nc1ccc(C(=O)NCCCN2CCN(c3ccccc3)CC2)cc1)C1=CSCCO1	-6	4	4	1	-13	nt	nt	nt
CN(C)CCCNC(=O)/C(=C\C=C\c1ccccc1)NC(=O)c1ccc([N+](=O)[O-])cc1	11	-8	11	-12	-4	15	nt	nt
Cn1nnnc1Sc1ncnc2scc(-c3cccc4c3sc3ccccc34)c12	62*	13	98*	24	-44	nt	28	102*
CC[C@@]1(C(=O)OC)N[C@H](CN(C)S(=O)(=O)c2ccccc2)[C@@H]2C(=O)N(Cc3ccccc3)C(=O)[C@@H]21	6	-14	-4	-19	-8	nt	nt	nt
O=C(O)c1cccc(CSc2nnc(COc3ccccc3)o2)c1	73*	2	-5	6	0	14	73*	34
COc1ccc2cc3c(N)nn(C(=O)c4ccc(F)cc4)c3nc2c1	-1	0	-21	63*	-4	-22	nt	nt	CF NFkB inh conf=72*;Mdm2 MdmX conf=91*
O=c1c2ccccc2sn1-c1ccc(F)cc1	-94	2	-65	32	-9	nt	nt	nt
CC(=O)Nc1ccc(C(=O)Nc2cccc(S(=O)(=O)N(C)c3ccccc3)c2)cc1	14	-4	41	-10	0	nt	nt	nt
Cc1ccc(Cn2ccc(NC(=O)c3nn(C)cc3[N+](=O)[O-])n2)cc1	-70	20	48	-14	15	8	nt	nt
Cn1nnnc1Sc1ncnc2scc(-c3cccc(S(C)(=O)=O)c3)c12	63*	2	100*	52*	-14	nt	32	66*	CF NFkB inh conf=17
O=C1OCCC1Sc1nc2ccccc2c(=O)n1Cc1ccccc1 (configuration not stated)	16	3	-8	-1	4	4	nt	nt
O=C(CCC(=O)c1ccc(F)cc1)OCc1nnc(-c2ccc([N+](=O)[O-])cc2)o1	4	6	3	2	4	nt	nt	nt
CCOC(=O)CCC(NC(=O)c1ccc(Nc2nc3ccccc3nc2C(=O)OCC)cc1)C(=O)OCC (configuration not stated)	-1	15	29	32	-7	nt	nt	nt
O=C1CSC(=S)N1N=Cc1ccc2c(c1)OCO2	-16	-4	-12	-13	14	nt	nt	nt
COc1ccc(-c2cc(-c3nc4ccccn4c3NCc3ccccc3)ccc2OC)cc1	-77	78*	100*	71*	-30	nt	nt	nt	CF NFkB inh conf=97*;Mdm2 MdmX conf=102*
COc1cccc(C(=O)OCC(=O)NC23CC4CC(CC(C4)C2)C3)c1	10	-14	-11	5	-3	nt	nt	nt
COc1ccccc1-c1cc(C(F)(F)F)nc(S(C)(=O)=O)n1	78*	-17	105*	69*	-47	-23	68*	105*	CF NFkB inh conf=40*;Mdm2 MdmX conf=102*
C[C@@H]1CN(S(=O)C(C)(C)C)[C@H](CCO)/C1=C\CCO (some centres not stated)	-9	0	5	3	4	nt	nt	nt
Cn1nnnc1Sc1ncnc2scc(-c3ccccc3Cl)c12	65*	-1	106*	56*	-24	nt	32	91*	CF NFkB inh conf=24
N#CC(C#N)=C1C=CC=CN1/C(=C\c1ccco1)C(=O)c1ccccc1	91*	13	99*	96*	-35	7	98*	105*	CF NFkB inh conf=68*
SMILES	HIF-2a inh	TRAIL sens C8	Peg3 promoter	CF NFkB block	KKLEB cytotox	PPC-1+TRAIL kill	HIF-2a conf	HIF-1a counter	others
Cn1cc([N+](=O)[O-])c(C(=O)Nc2ccc(C3CCCCC3)cc2)n1	-124	61*	-35	52*	-24	46	nt	nt	CF NFkB inh conf=-175
Cc1cccc(CS(=O)(=O)c2ncc(Cl)c(C(=O)NCc3ccccc3)n2)c1	69*	-14	97*	86*	-26	nt	69*	62*	CF NFkB inh conf=82*
CN1CCN(S(=O)(=O)c2ccc(Sc3nnnn3-c3ccccc3)c([N+](=O)[O-])c2)CC1	67*	13	91*	88*	-30	-12	39	100*	CF NFkB inh conf=64*;Mdm2 MdmX conf=102*
Nc1nc(N)nc(-c2cc(O)ccc2O)n1	-6	-2	-17	54*	4	nt	nt	nt	CF NFkB inh conf=72*;Mdm2 MdmX conf=101*
CCOc1ccc(OCCSc2nc3ccccc3[nH]2)cc1	-71	2	-14	-16	8	24	nt	nt
CCCc1cc(-c2[nH]ncc2-c2ccc3c(c2)OCCCO3)c(O)cc1O	46*	18	69*	50*	-5	15	30	81*	CF NFkB inh conf=68*
Cc1nn(-c2ccccc2)c(Cl)c1C(=O)N1CCN(c2ncnc3c2cnn3-c2ccccc2)CC1	12	73*	114*	63*	-17	32	nt	nt	CF NFkB inh conf=73*;Mdm2 MdmX conf=100*
O=C(O)CCc1ccc(S(=O)(=O)Nc2cc(C(F)(F)F)ccc2N2CCCC2)cc1	-5	-2	-8	0	15	nt	nt	nt
C/C(=N\NC(=O)c1cc(O)ccc1O)c1cccc(NC(=O)c2cccc(Cl)c2)c1	-100	9	-39	1	3	nt	nt	nt
